Results on 52 compounds are retold here after PubChem BioAssay AID2546 (National Center for Advancing Translational Sciences (NCATS), 2010).

Structures are written as SMILES. Out of some 310,000 compounds screened, about 11,000 (3.5%) were called active. Not shown: some 8% with an inconclusive outcome. Many of the other results were omitted from the sample, so actives are more common in it than they were. Values without a mark were called inactive. Calls come from the whole dose curve; as a rule, active = well fitted inhibition curve with a large enough effect; inconclusive = small, poorly fitted or top-dose-only effect, or effect the other way; inactive = flat fitted curve, though single readings scatter.
% is set by controls: 0 for no effect and ±100 for the full control effect; potency is the fitted concentration of half-maximal effect.

The assay in a line: VP16 counterscreen qHTS for inhibitors of ROR gamma transcriptional activity.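 Note: Gal4-VP16 expression switched on by copper sulfate through the metallothionein promoter; nearly all actives have a fitted effect of over 50% in size.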 Particulars: Drosophila S2 Gal4-VP16 UAS-luciferase, luminescence, 20 h; series mostly up to 53.6 µM; activity, negative = inhibition: at the top concentration.
For `CCOC(=O)c1cccc(NC(=O)C2CCN(c3ncnc4c3nc3n4CCCCC3)CC2)c1`, the “activity, negative = inhibition” value was 0%.

`CCCCNC(=O)CN1C(=O)NC(Cc2ccccc2)(Cc2ccccc2)C1=O`: the “activity, negative = inhibition” value is -1.76%. Same read-out and setting: then `COc1ccc2ccccc2c1/C=N/NC(=O)c1cc(C)[nH]n1`, with -0.573%; and `Cc1ccc(C)c(NC(=O)c2cc(-c3cc(C)cc(C)c3O)n[nH]2)c1`, with 3.11%. As for `COc1ccccc1C(=O)NC(=S)Nc1ccccc1N1CCCCC1`, the Potency is 10 µM (active). For the compound `Cc1cccc(S(=O)(=O)N2CN(CC3CCCO3)c3nc4ccccc4nc32)c1` (configuration not stated), the “activity, negative = inhibition” value is 5.1%. On the same count and under the same terms, for `COc1cc(C(=O)NCc2ccncc2)cc(Br)c1OCc1ccccc1` the value was -1.79%; for `O=C1Nc2cc(C(=O)N3CCN(c4ccc(F)cc4)CC3)ccc2NC1CSCc1cccc(F)c1` (configuration not stated), 3.66%; for `COC(=O)c1ccc(NC(=O)Nc2ccc(C)cc2)cc1`, 17.7%. With `C=C(C)CNC(=S)/N=c1\scc(C)n1CC`, the Potency was 8.91 µM (active). For `O=C1c2cccc3cc(Br)cc(c23)C(=O)N1Nc1ccccc1`, the “activity, negative = inhibition” value is -18.6%. For the compound `COC(=O)c1sccc1NC(=O)COc1ccc(Cl)cc1`, the “activity, negative = inhibition” value was -1.35%. On the same count and under the same terms, then `O=C(Nc1ccc2nc3n(c(=O)c2c1)CCCCC3)c1ccccc1Cl`, with -19.2%. On the same count and under the same terms, then `COCc1ccc(CN2CCC(Oc3ccc(C(=O)NCc4ccccn4)cc3)CC2)o1`, with 1.21%; and `COc1cc(/C=N/NC(=O)Cc2ccccc2)cc(OC)c1OC`, with -3.11%; and `CCn1ccnc1CN(C)C(=O)c1cc(COc2ccc(Cl)cc2OC)on1`, with 6.82%.

Turning to `Cc1ccc(C(=O)NC23CC4CC(CC(C4)C2)C3)c(Cl)c1`, the “activity, negative = inhibition” value was 23.1%.

`CC(=O)Nc1nc2ccccc2n1Cc1ccc(C)cc1`: the Potency is 2.51 µM (active). As for `O=C(Nc1ccc(O)cc1)c1ccc(NC(=O)c2ccco2)cc1`, the “activity, negative = inhibition” value was 21.4%. The same measure, in the same setting: for `COc1ccc2c(c1OC)C(=O)N(c1ccc(O)cc1)C2` the value was 1.37%; for `CCC(=O)Nc1ccc2nc(C)n(Cc3ccccc3Cl)c(=O)c2c1`, 5.2%; for `COc1cccc(CNC(=O)Cn2c(=O)oc3cc(S(=O)(=O)N4CCCCC4)ccc32)c1`, 0.42%. In the case of `O=C(CN1CCN(C(=O)C2CCCO2)CC1)Nc1c(Cl)cccc1Cl` (configuration not stated), the “activity, negative = inhibition” value was -7.25%. The same measure, in the same setting: then `Cc1[nH]c(C)c(S(=O)(=O)N2CCN(c3cccc(C(F)(F)F)c3)CC2)c1C(=O)N1CCCC1`, with 2.52%. Consider `COc1cc2ccccc2cc1C(=O)Nc1ccccc1C`, for which the “activity, negative = inhibition” value is 12.7%. As for `Nc1nonc1-n1nnc(C(=O)N/N=C/c2cc(Br)ccc2O)c1CSC1=NCCS1`, the Potency is 4.47 µM (active).

On to `COc1cc(OC)c2c(-c3cccc(-c4cccc(N)c4)c3)cc(=O)oc2c1`, for which the Potency was 10 µM (active). As to `COc1cc(C(=O)NC(=S)NCc2ccco2)cc(OC)c1OC`, the Potency is 6.31 µM (active). In the case of `COC(=O)c1c(NC(=O)COc2ccc(Cl)cc2Cl)sc2c1CC(C)(C)NC2(C)C`, the Potency was 22.4 µM (active).

For `COc1ccc(-n2c(=S)[nH]c3sc4c(c3c2=O)CCc2ccccc2-4)cc1`, the Potency was 0.251 µM (active). `CN(C)/N=C/c1cn(-c2ccccc2)nc1-c1cccnc1`: the “activity, negative = inhibition” value was -6.24%. Consider `CCN(CC(=O)Nc1ccc(C)c(S(=O)(=O)N(C)C)c1)Cc1ccccc1`, for which the “activity, negative = inhibition” value was -1.1%. Still for that read-out and setting: then `O=C(CCc1nnc(Cc2ccc3c(c2)OCO3)o1)NCCc1ccccc1Cl`, with 1.16%; and `CN(C)Cc1c(O)ccc2c(=O)c(-c3ccccc3Cl)coc12`, with -6.46%. On the same count and under the same terms, then `COC(C(=O)Nc1ccc(C(C)=O)cc1)c1ccccc1` (configuration not stated), with 16.9%. For `CC(C)(C)Nc1nc(-c2ccccn2)nc2ccccc12`, the Potency is 3.98 µM (active). Take `CC(C)n1c(=S)[nH]c2cc(C(F)(F)F)ccc21`: the Potency was 10 µM (active). As to `O=C(CNC(=O)C1COc2ccccc2O1)N/N=C/c1cc(Br)c(O)c(Br)c1` (configuration not stated), the “activity, negative = inhibition” value was -0.0094%. Same read-out and setting: for `CC1CCCCN1C(=O)CCS(=O)(=O)Cc1ccccc1` (configuration not stated) the value was 1.9%. With `CC1CCN(S(=O)(=O)c2ccc(NC(=O)C3CC(=O)N(c4ccccc4)C3)cc2)CC1` (configuration not stated), the “activity, negative = inhibition” value was -1.06%. `O=S(=O)(c1ccccc1)c1nc(-c2ccccc2)oc1NCCCN1CCOCC1`: the “activity, negative = inhibition” value is -4.1%.

Turning to `O=C(CCC1CCCN(C(=O)c2ccc(F)c(F)c2)C1)N1CCN(c2ccccn2)CC1` (configuration not stated), the “activity, negative = inhibition” value is 0.946%.

As for `O=C(Cn1cnc2ccccc21)Nc1ccccc1-c1ccccc1`, the “activity, negative = inhibition” value was -5.47%. In the case of `CCOc1ccc(NC(=O)C(C)N2C(=O)c3ccccc3C2=O)cc1` (configuration not stated), the “activity, negative = inhibition” value was -3.04%. For the compound `COC(=O)c1c(NC(=O)c2ccccc2F)sc2c1C(C(=O)OC)CC2` (configuration not stated), the “activity, negative = inhibition” value is 6.15%.

In the case of `COC(=O)c1cc(S(=O)(=O)NCC2CCN(Cc3ccc(Cl)cc3)CC2)cn1C`, the “activity, negative = inhibition” value is -12.2%. With `CCCn1c(=S)[nH]c2ccc(C(F)(F)F)cc21`, the “activity, negative = inhibition” value was 1.78%. The same measure, in the same setting: for `COc1ccc(C(=O)NC2CC2)cc1OC1CCN(Cc2ccc(SC)cc2)CC1` the value was -3.04%. The same measure, in the same setting: for `COc1ccc(NC(=O)CCCC2CCCCC2)c(OC)c1` the value was 9.83%.

With `O=C(c1cc(C(F)(F)F)cc(C(F)(F)F)c1)N1CCC2(CC1)CN(c1ccncc1)C2`, the “activity, negative = inhibition” value was 10.8%. On the same count and under the same terms, then `Cc1ccc(NC(=O)c2cc3ccccc3o2)cc1`, with 7.14%; and `Cc1cc(/C=N/NC(N)=O)c(C)n1C1CCCCC1`, with -0.922%.
